Compounds without any hit were thinned out: in the full panel of roughly 83,000, 20% have a hit.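 Plates (96-well) were seeded with cells, treated with compound at one concentration, and incubated for 48 hours before percent growth was determined.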 Unmarked numbers belong to inactive results. Activity calls are given as the source filed them. The calls were made as follows: active = growth percent below 10; inactive = the rest.
Key:
Test in all cases: NCI-60 one-dose screen, 48 h (100 = growth as untreated, 0 = no growth, -100 = all killed)
Details in all cases: 10 µM unless noted
[1] = test system: T-47D breast
[2] = test system: BT-549 breast
[3] = test system: MDA-MB-435 melanoma
[4] = test system: SW-620 colon
[5] = test system: MCF7 breast
[6] = test system: HCT-116 colon
[7] = test system: HCC-2998 colon
[8] = test system: KM12 colon

SMILES	growth [1]	growth [2]	growth [3]	growth [4]	growth [5]	growth [6]	growth [7]	growth [8]
NS(=O)(=O)c1ccc(Nc2nc(N/N=C/CCc3ccccc3)nc(Nc3ccccc3)n2)cc1	102%	99.4%	101%	104%	96.3%	103%	113%	109%
CN1CCN(c2nc(-c3csc(-c4ccccc4)n3)cc3ccccc23)CC1	-23.3% (active)	96.2%	7.31% (active)	-19.1% (active)	9.31% (active)	2.27% (active)	-84.7% (active)	18.7%
N#Cc1cccc(CN2CCc3ncn(Cc4ccc(Cl)cc4)c(=O)c3C2)c1	30.7%	29.7%	18.4%	33.2%	15.5%	19.5%	13.9%	29.7%
C=C(C=O)[C@@H]1CC[C@]2(COC(C)=O)CC[C@]3(C)C(CC[C@@H]4[C@@]5(C)CC[C@H](OC(C)=O)C(C)(C)[C@@H]5CC[C@]43C)[C@@H]12 (stereo partly drawn)	4.4% (active)	11.1%	-13.6% (active)	0.204% (active)	-33.5% (active)	-58.4% (active)	-63% (active)	-40.8% (active)
CCC(NC(c1cc2cccc3ccc4cccc1c4c32)c1nnnn1C(C)(C)C)C1CCCCC1 (stereo not drawn)	74.6%	50.5%	60%	61.5%	48.2%	40.6%	90.3%	67.8%
COc1ccccc1-n1cc(C#N)c(N)c1C(=O)c1ccc(Cl)cc1	88.3%	92.7%	-16.7% (active)	40.8%	32.3%	63.5%	68.2%	58.2%
Cn1ccnc1C(=O)/C=C/C=C/c1ccc(C(=O)Nc2ccc(F)cc2)cc1	28.2%	36.3%	4.45% (active)	-2.98% (active)	13.3%	-36.3% (active)	66.4%	17.1%
COc1cccc2c1CN(C(=O)c1ccc(O)c(C(=O)N3Cc4ccc(OCCC[P+](c5ccccc5)(c5ccccc5)c5ccccc5)cc4C3)c1)C2	37.6%	65.9%	32%	70.5%	17.9%	80.8%	47.9%	44.4%
COc1cc(-c2nn(C(C)(C)C)cc2-c2ccnc(NCCCNS(=O)(=O)c3ccccc3)n2)ccc1Cl	82.3%	81.1%	84%	90.3%	70.1%	59.9%	95.6%	86.5%
c1cc(-c2nc3ccc4[nH]ncc4c3c3c2CCCC3)[nH]n1	73.8%	31.2%	10.5%	25%	40%	25.6%	78.9%	24%
CCCCCCCn1cc2c(N[C@H](C)c3ccccc3)ncnc2n1	99.7%	102%	103%	117%	90.3%	104%	116%	100%
CCO/C=N/C1=C(C#N)C(c2ccc(Cl)cc2)c2sc3c(C)cccc3c2O1 (stereo not drawn)	33.5%	38.8%	-49.6% (active)	26.5%	14.5%	14.8%	9.57% (active)	15.2%
NS(=O)(=O)c1ccc(Nc2nc(N/N=C/c3c[nH]c4ccccc34)nc(Nc3ccccc3)n2)cc1	35.3%	48.8%	31.3%	49%	18.8%	15.9%	52.6%	27.3%
N/C(=N\C(N)=N\c1nc2ccccc2s1)c1cccc(F)c1	74.6% [5 µM]	96.7% [5 µM]	104% [5 µM]	97.2% [5 µM]	85.8% [5 µM]	89.3% [5 µM]	112% [5 µM]	99.9% [5 µM]
NC(N)=Nc1ccc(Oc2cccc(Nc3cccc(C(F)(F)F)c3)c2)cn1	37.3%	61.2%	-20.6% (active)	-79.1% (active)	-69.1% (active)	-76.8% (active)	-91.9% (active)	-82.8% (active)
COc1ccc(/C=N/NC2=NC3C(S2)N(C)C(=O)N3C)cc1 (stereo not drawn)	26.7%	66%	-56.4% (active)	16.1%	15.4%	33.5%	67%	20.8%

SMILES	growth [1]	growth [2]	growth [3]	growth [4]	growth [5]	growth [6]	growth [7]	growth [8]
O=C(O)c1ccc(-n2cc(CNc3cccc(Cl)c3)c(-c3ccc(F)cc3)n2)cc1	92.1%	108%	102%	110%	70%	89.2%	105%	94.2%
COCCNc1ccc2ncc(C#Cc3cncc(C(=O)Nc4ccc(CN5CCN(C)CC5)c(C(F)(F)F)c4)c3)n2n1	-7.3% (active)	-36.7% (active)	-24.8% (active)	-54.1% (active)	-30.7% (active)	-66.9% (active)	-23.6% (active)	-9.09% (active)
NS(=O)(=O)c1ccc(Nc2nc(SCc3ccccc3)nc3ccccc23)cc1	24.8%	66.7%	76.8%	61%	54.3%	53.2%	83%	27.8%
O=c1[nH]c2ccccc2cc1CSc1ccccc1Nc1nccc(-c2ccc(Cl)cc2)n1	93.3%	119%	99.9%	101%	81.1%	100%	114%	100%
Cc1cc(C)cc(C(=O)Nc2cccc(C#Cc3cccc4[nH]nc(N)c34)c2)c1	39.4%	115%	2.35% (active)	38.6%	38.1%	43.2%	57.7%	12.6%
COc1cc(OC)c(/C=C/S(=O)(=O)Cc2ccc(OC)c(NC(=O)CCC(=O)NO)c2)c(OC)c1	86.4%	14.5%	-2.23% (active)	21.7%	11.9%	3.5% (active)	10.3%	7.24% (active)
O=C(CSc1nnc(-c2ccc(Cl)cc2)n1-c1ccccc1)Nc1cccc(Cl)c1	48.2%	61.6%	72.9%	49.8%	65.1%	12.8%	83.8%	71.9%
COc1ccc(NC2=C(Cl)C(=O)c3nc(C)ccc3C2=O)cc1OC	14.9%	126%	-67.2% (active)	72.2%	59%	55.8%	104%	98.2%
CCO/C=N/C1=C(C#N)C(c2ccc(Cl)cc2)c2sc3c(CC)cccc3c2O1 (stereo not drawn)	26.9%	59.6%	-43.2% (active)	32.3%	16.2%	23.1%	23.6%	15.3%
COc1ccc(CCN2C(=O)CSC2=S)cc1	50.7%	112%	77.6%	61.3%	24.2%	84.6%	110%	6.12% (active)
O=c1c2ccccc2nc(COc2ccccc2)n1NS(=O)(=O)c1ccc(Cl)cc1	74.8%	106%	5.47% (active)	64.1%	41.9%	83.6%	77.6%	55.2%
CCOC(=O)c1c(N)c(C#N)cn1-c1cc(OC)c(OC)c(OC)c1	112%	107%	103%	98.8%	91.1%	113%	115%	108%
COC(=O)/C=C/c1c(C2(C)NC(=O)c3ccccc3N2)c(=O)oc2ccc(Cl)cc12 (stereo not drawn)	91.6%	87.4%	102%	96.3%	86.9%	88.6%	102%	93.4%
COc1ccc(-n2c(SCc3n[nH]c(=S)o3)nc3ccc(Cl)cc3c2=O)cc1	97.6%	115%	94.8%	97.8%	90.6%	104%	101%	98.6%
O=C(CN1CCN(c2cc(=O)[nH]c3ccc(F)cc23)CC1)Nc1ccc(Cl)cc1	66.3%	47.6%	96%	93.8%	58.8%	57.6%	92.3%	91.6%

Source: PubChem BioAssay (NCI)
